GluA2 TARP mod – modulators of AMPA receptor GluA2-stargazin complexes; O88602+P19491; HEK293 GluA2+stargazin, membrane potential dye (FDSS), glutamate EC50; hits were called plate by plate, in both directions; calls only at 30 µM; 40,000 compounds, 3.5% hits; AID 1259245;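 active = any of four per-well response measures lying three or more SD from its plate-wide compound average, in either direction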
GIRK2 act – Activators of human GIRK2-containing channels | P48051 | activation (% efficacy), % for hits at 37.5 µM | 34,000 tested, under 10 active | HEK293 GIRK2/NPY4 cells, thallium flux fluorescence | AID 1259324;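 active = primary screen hit, no activity in plain HEK293 cells, and in GIRK2-only cells above 5% efficacy rising with concentration; inactive = the rest, including fluorescent compounds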;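 note: efficacy is normalized control-subtracted fluorescence 15 s after thallium addition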
Target sequence (P48051 whole entry, looked up): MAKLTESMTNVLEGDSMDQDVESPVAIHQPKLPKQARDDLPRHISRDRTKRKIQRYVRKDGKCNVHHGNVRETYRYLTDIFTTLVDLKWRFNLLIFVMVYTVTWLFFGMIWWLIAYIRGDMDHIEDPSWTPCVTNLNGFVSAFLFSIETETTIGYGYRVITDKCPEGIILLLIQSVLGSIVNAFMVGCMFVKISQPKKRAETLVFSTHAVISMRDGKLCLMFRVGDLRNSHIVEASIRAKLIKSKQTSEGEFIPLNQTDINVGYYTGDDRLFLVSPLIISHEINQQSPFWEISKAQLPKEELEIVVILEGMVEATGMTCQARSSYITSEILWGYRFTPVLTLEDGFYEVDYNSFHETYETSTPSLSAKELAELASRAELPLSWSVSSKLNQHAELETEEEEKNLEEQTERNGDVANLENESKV
* = called active by the depositor; i = inactive; . = no result given; + = active, no number; ! = not confirmed by another sample. This excerpt belongs to a sample that is enriched for hits.

SMILES | GluA2 TARP mod | GIRK2 act
COc1ccc(C(CNS(=O)(=O)c2cc(F)ccc2F)N2CCN(C)CC2)cc1 (stereo not drawn) | i | i
O=C(Nc1nc2ccc([N+](=O)[O-])cc2s1)c1ccc(=O)n(Cc2ccccc2)c1 | + | i
Cc1cccn2c(=O)c(C=NCCO)c(NCc3ccco3)nc12 | + | .
COc1ccc(S(=O)(=O)CCC(=O)N(Cc2ccccc2)c2nc3ccccc3s2)cc1 | i | i
CCN(CC)C(=O)Oc1ccc2c(=O)c(-c3ccccc3)c(C)oc2c1 | i | .
Cn1nc(NC(=O)COc2ccccc2F)c2c1NC(=O)CC2c1ccco1 (stereo not drawn) | i | i
CN1C(=O)CCc2cc(NC(=O)C3(c4ccc(F)cc4)CC3)ccc21 | . | i
COc1cc(S(=O)(=O)Nc2cc(Cl)ccc2O)c(OC)cc1C | i | i
COc1ccc(Cl)cc1NC(=O)N1CCN(Cc2nc(-c3cccs3)cs2)CC1 | i | i
COc1ccc(C)c2sc(N(CCN3CCOCC3)C(=O)c3ccc(Cl)s3)nc12 | + | .
Cc1ccc(S(=O)(=O)NCCn2nc(-c3ccc(Cl)cc3)ccc2=O)cc1C | i | .
CC(c1ccccc1)n1c(N2CCCCC2)nc2c1c(=O)n(C)c(=O)n2C (stereo not drawn) | + | i
CC(C)S(=O)(=O)c1cccc(C(=O)Nc2nc(-c3nc4ccccc4s3)cs2)c1 | i | i
Cc1nc2ccc(NC(=O)Nc3ccccc3C(F)(F)F)cc2s1 | i | .
CCOc1ccc(CC(=O)Nc2cccc(N3CCCC3=O)c2)cc1 | i | i
CCCC(=O)N(CCN1CCOCC1)c1nc2c(OC)ccc(OC)c2s1 | + | .
O=C(NCC#CCN1CCc2ccccc2C1)c1ccc(Cl)s1 | i | i
O=C1CN(C(=O)C2CN(C(=O)c3cnccn3)C2)CCN1 | i | i
COCC(C)NC(=O)C(=O)Nc1cccc(C)n1 (stereo not drawn) | i | .
COc1ccc(S(=O)(=O)Nc2ccc3c(c2)N(C(=O)C(C)(C)C)CC3)c(C)c1 | i | i
COc1ccc(CCS(=O)(=O)NCC2CCN(C(=O)c3ccccc3F)CC2)cc1 | + | i
Cc1cccc(Nc2ccc(N3CCN(C(=O)C4CCCO4)CC3)nn2)n1 (stereo not drawn) | . | i
Cc1cc([N+](=O)[O-])ccc1NC(=O)c1ccc(=O)n(Cc2cccc([N+](=O)[O-])c2)c1 | + | i
Cn1nnc2c(Nc3ccc(F)c(Cl)c3)ncnc21 | i | i
O=C(Nc1cc(-c2ccco2)nn1-c1nc2c(c(=O)[nH]1)CCC2)C1CC1 | + | i
SMILES | GluA2 TARP mod | GIRK2 act
Cc1cccc(C(=O)N2c3ccccc3NC(=O)CC2C)c1 (stereo not drawn) | i | i
CS(=O)(=O)N1CCCc2cc(NC(=O)CN3C(=O)c4ccccc4C3=O)ccc21 | i | i
Cc1c(Cl)ccc2sc(N(CCCN(C)C)C(=O)c3ccn(C)n3)nc12 | i | i
O=C(NCC1(c2ccccc2)CCOCC1)c1ccccc1C(F)(F)F | i | i
COc1ccc(S(=O)(=O)CC(=O)Nc2nc3ccc4sc(C)nc4c3s2)cc1 | i | i
CCCCCn1c(C)c(C)n2c3c(=O)n(C)c(=O)n(C)c3nc12 | i | i
Cc1cc(N(C)C)nc(Nc2ccc(NC(=O)c3ccc4c(c3)OCO4)cc2)n1 | + | .
O=C(Cn1nc(-c2cccnc2)ccc1=O)Nc1nc2ccccc2[nH]1 | + | i
Cc1ccc(C)c(CN2C(=O)N(c3cc(C)ccc3C)C3CS(=O)(=O)CC32)c1 (stereo not drawn) | + | .
Cc1ccccc1OCC(=O)Nc1ccc(CC(=O)N2CCCC2)cc1 | . | i
Cc1cccc(NC(=O)Cn2cc(-c3ccccc3)c(N(C)C)n2)c1 | . | i
CC(=O)Nc1cccc(NC(=O)c2cc3c(=O)n(C)c(=O)n(C)c3s2)c1 | + | i
COc1cc2ccccc2cc1C(=O)Nc1nnc(-c2cc(C)n(C)n2)o1 | i | i
Cc1cccc(C)c1OCC(O)Cn1c(C2CC2)nc2ccccc21 (stereo not drawn) | i | i
COc1cccc(N2CC(c3nc4ccccc4n3Cc3ccccc3Cl)CC2=O)c1 (stereo not drawn) | + | .
COCC(=O)N1CCCc2ccc(NC(=O)CCSc3ccccc3)cc21 | + | i
COc1cc(OC)cc(C(=O)Nc2ccc(C)c(N3CCCCC3=O)c2)c1 | i | i
COC(=O)Cc1c(C)c2ccc(OCC(=O)c3ccc(F)cc3)cc2oc1=O | + | .
CCn1c(-n2nc(C)cc2C)nc2c1c(=O)n(CCOC)c(=O)n2C | i | .
COCCNC(=O)Cc1csc(Nc2cc(OC)ccc2OC)n1 | i | i
Cc1ccnc(NS(=O)(=O)c2ccc(NC(=O)c3nc(-c4cnccn4)no3)cc2)n1 | i | i
COc1ccc(CCNC(=O)Cn2ncn3nc4c(c3c2=O)CCCC4)cc1OC | . | i
CC(C)Cc1cnc2c(c1SCC(=O)N(C(C)C)C(C)C)c(=O)n(C)c(=O)n2C | + | .

Screening data as filed in PubChem BioAssay.
